Compounds without any hit were thinned out: in the full panel of roughly 83,000, 20% have a hit.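 For each line, cells grew in 96-well plates with the test compound present at a single concentration for 48 hours.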 A number with no mark means an inactive call. Calls of active or inactive are those of the source. How the source made its calls: active means growth percent below 10; inactive means the rest.
Legend:
Assay in all cases: NCI-60 one-dose screen, 48 h (100 = growth as untreated, 0 = no growth, -100 = all killed)
Conditions in all cases: 10 µM unless noted
[1] = system: NCI-H23 lung
[2] = system: NCI-H226 lung
[3] = system: NCI-H322M lung
[4] = system: HOP-62 NSCLC
[5] = system: NCI-H460 lung
[6] = system: HOP-92 NSCLC
[7] = system: NCI-H522 lung
[8] = system: A549/ATCC NSCLC
[9] = system: 786-0 renal
[10] = system: COLO 205 colon

SMILES | growth [1] | growth [2] | growth [3] | growth [4] | growth [5] | growth [6] | growth [7] | growth [8] | growth [9] | growth [10]
C=C1[C@@H](C)[C@H]2[C@H](Cc3ccccc3)NC(=O)[C@]23[C@@H](O)/C=C/[C@@](C)(O)C(=O)[C@@H](C)C/C=C/[C@H]3[C@@H]1O | 68.2% | 50.4% | 92.2% | 5.91% (active) | 69.3% | -9.38% (active) | 28% | 37.7% | 20.1% | -17.8% (active)
CC(=O)O[C@H](C[C@H](C(C)C)N(C)C(=O)[C@@H](NC(=O)[C@H]1CCCN1C)C(C)C)c1nc(C(=O)N[C@@H](Cc2ccccc2)C[C@H](C)C(=O)O)c(C)s1 | 30.3% | 54.8% | 52% | 29.7% | 5.67% (active) | 16.5% | -24.7% (active) | 13.3% | 22.4% | -63.2% (active)
CC1CN1CCCCN1CC1C (stereo not given) | 109% | 106% | 101% | 109% | 104% | 88.2% | 66.4% | 101% | 103% | 115%
Brc1ccc2c(c1)c(-c1nc(-c3c[nH]c4ncccc34)cs1)cn2CCN1CCCCC1 | 89% | 80% | 65.6% | 88.7% | 67.4% | 37.1% | 68.8% | 67.5% | 53% | 37.7%
CCCC(C)C1(CC)C(=O)NC(=O)N(C)C1=O (stereo not given) | 100% | 85.5% | 100% | 85.1% | 106% | 92% | 80.7% | 79.1% | 94.3% | 99.6%
CC(=O)OC1C(OC/C2=C/C3[C@@H](C(C)C)CC=C(C)[C@@H]3CC(OC(=O)/C=C/c3cn(C)cn3)[C@]3(C)C=C[C@@]2(O)O3)OCC(O)C1O (stereo not given in full) | 18.2% | 63.5% | 17.4% | 8.78% (active) | 9.03% (active) | 35.3% | 0.4% (active) | 27.9% | 15.9% | -24.9% (active)
CC[C@H](C)[C@H](NC(=O)[C@H]1CCCCN1C)C(=O)N(C)[C@H](CCc1nc(C(=O)N[C@@H](Cc2ccccc2)C[C@H](C)C(=O)OC)cs1)C(C)C | 31% | 28.6% | 40.9% | 14.3% | 6.43% (active) | 12.9% | -14.6% (active) | 17% | 7.3% (active) | -64.1% (active)
CCCCCN(CCCCC)CC(O)c1cc(Cl)ccc1OC (stereo not given) | 37.6% | 65.2% | 62.2% | 4.36% (active) | 15.4% | -6.26% (active) | 21.4% | 42.2% | 24.7% | 13.3%
COc1ccc(/C(C)=C(\c2ccc(OCCN3CCOCC3)cc2)c2ccc(OC(=O)Cc3ccccc3)cc2)cc1 | 95.1% | 110% | 111% | 108% | 110% | 105% | 94.9% | 94.3% | 104% | 109%
O=C(c1ccccc1O)c1[nH]c(Cl)c(Cl)c1-n1c(C(=O)c2ccccc2O)cc(Cl)c1Cl | -10.6% (active) | -1.5% (active) | -0.432% (active) | -9.18% (active) | 0.792% (active) | -37.6% (active) | -17.9% (active) | 3.18% (active) | -9.15% (active) | -95.7% (active)
C[C@@]12CC[C@@H](O)C[C@@H]1CC[C@H]1[C@H]2CC[C@@]2(C)[C@H](c3ccc(=O)oc3)CC[C@@]12O | -50% (active) | -91.9% (active) | -45.3% (active) | -75.3% (active) | -78.7% (active) | -13.1% (active) | -26% (active) | -61.9% (active) | -51.1% (active) | -68.1% (active)
COC(=O)[C@@H](C)C[C@H](Cc1ccccc1)NC(=O)c1csc([C@@H](C[C@H](C(C)C)N(C)C(=O)[C@@H](NC(=O)[C@H]2CCCCN2C)C2CCCCC2)OC(C)=O)n1 | 16.1% | 20.5% | 34.1% | -19.8% (active) | 1.05% (active) | -13.2% (active) | -32.1% (active) | 11.4% | 3.22% (active) | -75.7% (active)
NC1CC2CCCCC2CC1(O)c1ccccc1 (stereo not given) | 94.7% | 92.2% | 103% | 106% | 103% | 88.6% | 97.8% | 99.3% | 99.6% | 106%
COc1ccc(/C=C\c2cc(OC)c(OC)c(OC)c2)cc1NS(=O)(=O)c1ccc(Cl)cc1 | 75.3% | 70.9% | 73.1% | 83.9% | 84.1% | 37% | 25.9% | 58.9% | 78% | 73.6%
CCCCCCCC(=O)OCC(=O)[C@]1(O)Cc2c(O)c3c(c(O)c2[C@@H](OC2CC(N)C(O)C(C)O2)C1)C(=O)c1c(OC)cccc1C3=O (stereo not given in full) | -76.2% (active) | -65.9% (active) | -72.8% (active) | -63.1% (active) | -92.9% (active) | -73.5% (active) | -63.2% (active) | -97.6% (active) | -82.9% (active) | -85.7% (active)
CC12CCC3C(CCC4=CC(=O)CCC43CF)C1CCC2=O (stereo not given) | 106% | 111% | 102% | 124% | 109% | 114% | 87.3% | 99.3% | 106% | 135%
C=CCc1cc2c(cc1OCC)OCO2 | 95.6% | 99.3% | 114% | 64.7% | 102% | 81.1% | 74.5% | 88.9% | 92.4% | 108%
COc1cccc(C=NC(Cc2cnc[nH]2)C(=O)O)c1O (stereo not given) | 107% | 94.8% | 95.5% | 87.6% | 107% | 56% | 59.3% | 91.5% | 97.2% | 122%
COc1ccc(/C=C/c2cc(OC)c(OC)c(OC)c2)cc1NC(=O)/C=C/c1ccc(F)cc1 | 6.1% (active) | 36.6% | 55.5% | 24.9% | 14.6% | 93.1% | -8.36% (active) | 38% | 37.8% | -26.3% (active)
COc1cc(NC(C)CCCNC2CN3CCC2CC3)c2ncccc2c1 (stereo not given) | 84.5% | 87.4% | 63.3% | 75.8% | 106% | 46.6% | 82.1% | 95.1% | 62.5% | 35.3%
CC1=C(CCCOC(=O)[C@H](N)CC(C)C)C2=C(C)C3(CC3)[C@@](C)(O)C(=O)C2=C1 | -27.6% (active) | 0.712% (active) | 18.5% | -13% (active) | 2.82% (active) | -13.6% (active) | 31.3% | 0.0474% (active) | 1.3% (active) | -46.1% (active)
Cc1ccc(N2COOC3(OOC2)C2CC4CC(C2)CC3C4)cc1 | 89.5% | 108% | 98.7% | 93.1% | 103% | 95.5% | 92.5% | 98.7% | 96.1% | 110%
CCOC(=O)c1c(C)n(Cc2ccccc2)c2cc(CN(C)C)c(O)cc12 | 57.2% | 91.3% | 41.8% | 47.9% | 53.4% | 8.81% (active) | 77.9% | 79.5% | 57.8% | 58%
Cn1cc(C2=C(c3cn(C4CCN(Cc5ccccn5)CC4)c4ccccc34)C(=O)NC2=O)c2ccccc21 | 53.6% | 93.5% | 37.2% | 68% | 74.9% | 69.8% | 48.8% | 50.8% | 79.7% | 6.03% (active)
C[n+]1c(/C=C/c2ccc(N(CCCl)CCCl)cc2)sc2ccccc21 | 44.9% | 73.7% | 95% | 52.2% | 20.7% | 61.9% | 16.4% | 40.2% | 50.3% | 32.2%
CC(=O)[O][Hg][O]C(C)=O | 98.4% | 118% | 89.6% | 100% | 101% | 142% | -73.9% (active) | 103% | 103% | 88.5%

— PubChem BioAssay (NCI)
